The entries come from a sample that favours hits as a whole.
Methyltransferases: Primary Screen for Target Class Profiling of Small Molecule Inhibitors of Methyltransferases; purified enzyme, MTase-Glo SAH luminescence; hits give low values; calls only at 40 µM; hit rate 3.9% among 25,000; call rule not given here
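Each enzyme was reacted with SAM and its substrate, with compounds tested once at 40 uM; SAH formed was read by MTase-Glo luminescence.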
The depositor's hits bear a star; i = inactive; + = active, no number. % is set by controls: 0 for no effect and ±100 for the full control effect.

SMILES	Methyltransferases
CCC(C)NC(=O)c1ccc2c(=O)n(C3CC3)c3nn(CC(=O)NCc4ccccc4)c(=O)n3c2c1 (stereo not drawn)	i
CC1(C(=O)NC2CCCC2)Cn2cnc(C(=O)NCc3ccccc3F)c2C(=O)N1C1CC1 (stereo not drawn)	i
CC1CCC(NC(=O)C2(C)Cn3c(nc4ccccc43)C(=O)N2Cc2ccc(OC(C)C)cc2)CC1 (stereo not drawn)	i
COc1ccccc1CNC(=O)CCc1nnc2n(CCc3ccccc3)c(=O)c3ccccc3n12	i
CC(=O)Nc1ccc(CN2CC3(Cc4ccccc4NC3=O)C2)cc1	i
COc1ccc(CNC(=O)CSc2nnc3n(CCc4ccccc4)c(=O)c4ccccc4n23)cc1	i
CCN1CCN(c2ccc(Nc3ccc(-c4ccc(C(N)=O)cc4)n4ncnc34)cc2)CC1	+
CC1CCCCC1NC(=O)C1(C)Cn2c(cc3occc32)C(=O)N1Cc1ccc(F)cc1 (stereo not drawn)	i
Cc1cccc(CCNC(=O)CCCc2nnc3n4nc(C)nc4c4ccccc4n23)c1	i
COc1ccc(C2CC(=O)c3cc(-c4nc(-c5cccc([N+](=O)[O-])c5)cs4)c(=O)n(-c4ccccc4N)c3C2)cc1 (stereo not drawn)	+
CC(C)C[C@H](CO)Nc1nc(S[C@@H](C)c2ccccc2)nc2nc(N)sc12	+
Cc1ccccc1CNC(=O)C1(C)Cc2ccccc2C(=O)N1Cc1cc(F)cc(F)c1 (stereo not drawn)	i
O=C(/C=C/c1ccc(O)cc1)OC[C@H]1O[C@@H](O/C(=C\c2ccccc2)C(=O)O)[C@H](O)[C@@H](O)[C@@H]1O	i
COC1C=C(C)C(O)(CO)C2(C)CCCC(C)(C)C12 (stereo not drawn)	+
CCC(C)NC(=O)Cn1nc2n(Cc3ccccc3)c(=O)c3ccc(C(=O)NC4CCCC4)cc3n2c1=O (stereo not drawn)	i
COc1ccc(-c2cc3n(n2)CC(C)(C(=O)NCc2ccccc2)N(Cc2cc(OC)ccc2OC)C3=O)cc1 (stereo not drawn)	i
Cc1nnc2n(-c3ccccc3)c(=O)c3ccc(C(=O)NCc4ccc5c(c4)OCO5)cc3n12	i
CCOCCCN1C(=O)c2c(NC(C)=O)c3cc(F)ccc3n2CC1(C)C(=O)NC1CCCC1 (stereo not drawn)	i
CC(C)OCCCn1c(=O)c2ccccc2n2c(SCC(=O)Nc3ccc(C(C)C)cc3)nnc12	i
COc1ccc(-c2cc3n(n2)CC(C)(C(=O)NCc2ccccc2OC)N(Cc2ccccc2OC)C3=O)cc1 (stereo not drawn)	i
Cc1ccc2c(c1)c(-n1cccc1)c1n2CC(C)(C(=O)NC2CCCCC2)N(Cc2cccnc2)C1=O (stereo not drawn)	i
COc1ccc(-c2nc(-c3ccc(S(=O)(=O)N4CCCCC4)cc3)no2)cc1OC	i
CCCn1c(=O)c2ccccc2n2c(=O)n(CC(=O)Nc3ccc(F)cc3)nc12	i
CC(C)CCC1(O)C(=O)C(C)(C)C(O[C@@H]2O[C@H](CO)[C@@H](O)[C@H](O)[C@H]2O)C(C)(C)C1O (stereo partly drawn)	+
COc1ccc(OC)c2c1cc1n2CC(C)(C(=O)NC2CCCCCC2)N(Cc2cccnc2)C1=O (stereo not drawn)	i
SMILES	Methyltransferases
COc1ccc(N2CCN(C(=O)CCc3nnc4n(CCCOC(C)C)c(=O)c5ccccc5n34)CC2)cc1	i
O=[N+]([O-])c1cc(S(=O)(=O)Nc2ccc(O)c3ccccc23)ccc1Cl	+
CC(C)(C)c1ccc(S(=O)(=O)/C=C/C#N)cc1	+
CC(C)CNC(=O)c1ccc2c(=O)n(CC(C)C)c3nn(CC(=O)c4ccccc4)c(=O)n3c2c1	i
COc1ccc(CNC(=O)C2(C)Cn3cnc(C(=O)Nc4ccc(C(C)C)cc4)c3C(=O)N2C2CC2)cc1 (stereo not drawn)	i
CCCCNC(=O)Cn1ccc2cc(S(=O)(=O)N3CCC(C)CC3)ccc21	i
CCCn1c(=O)c2ccc(C(=O)NC3CCCC3)cc2n2c(=O)n(CC(=O)Nc3cccc(C)c3)nc12	i
Fc1cccc2c1NC(c1ccc(Cl)cc1)C1CC=CC21 (stereo not drawn)	i
Cc1ccc(CNC(=O)c2ncn3c2C(=O)N(C2CC2)C(C)(C(=O)NC2CCCC2)C3)cc1 (stereo not drawn)	i
c1cc(OCCCN2CCCCC2)ccc1CN1CCCCC1	+
COC(=O)c1ncn2c1C(=O)N(Cc1ccccc1F)C(C)(C(=O)NC1CCCCCC1)C2 (stereo not drawn)	i
CC(C)CCn1c(=O)c2ccccc2n2c(CCC(=O)NCCCN3CCOCC3)nnc12	i
COc1ccccc1CNC(=O)C1(C)Cn2c(cc3ccccc32)C(=O)N1Cc1ccccc1C (stereo not drawn)	i
Nc1cccc(-c2cc3c(Oc4cccc(O)c4)ncnc3[nH]2)c1	+
COC(=O)c1cc2n(n1)CC(C)(C(=O)NC1CCCCC1)N(CCc1ccc(SC)cc1)C2=O (stereo not drawn)	i
CC1(C(=O)Nc2ccccc2F)COCc2cnc(Nc3ccccc3)nc21 (stereo not drawn)	i
Cc1ccc(NC(=O)c2ncn3c2C(=O)N(C2CC2)C(C)(C(=O)NCCCOC(C)C)C3)cc1F (stereo not drawn)	i
CC(C)=CC/C=C(/C)[C@H]1CC[C@]2(C)[C@@H]1[C@H](O)CC1[C@@]3(C)CC[C@H](O)C(C)(C)[C@@H]3[C@@H](O[C@@H]3O[C@H](CO)[C@@H](O)[C@H](O)[C@H]3O[C@@H]3O[C@@H](C)[C@H](O)[C@@H](O)[C@H]3O)C[C@]12C (stereo partly drawn)	i
Cc1cc(C)cc(Nc2nc(C)cc(=O)n2CC(=O)Nc2cccc(C(F)(F)F)c2)c1	i
COc1ccc(CN2C(=O)c3cc(-c4ccccc4)nn3CC2(C)C(=O)NCc2ccccc2OC)cc1 (stereo not drawn)	i
Cc1ccc(C(C)C)c(O[C@@H]2O[C@H](CO)[C@@H](O)[C@H](O)[C@H]2O)c1	i
O=C(CCc1nnc2n(Cc3ccc(Cl)cc3)c(=O)c3ccccc3n12)Nc1ccc(F)c(F)c1	i
CC(C)n1c(=O)c2ccc(C(=O)NC3CCCCC3)cc2n2c(=O)n(Cc3c(F)cccc3Cl)nc12	i
CCCn1c(=O)c2cc(F)ccc2n2c(SCC(=O)Nc3ccc(OC)cc3)nnc12	i
Nc1ccc(-c2ccc3ncc4ccc(=O)n(-c5cccc(C(F)(F)F)c5)c4c3c2)cn1	+
COc1cc2ncnc(-n3nc(-c4ccccn4)nc3N)c2cc1OC	i
CC(C)(C)Cn1c(N)nc2ccc(-c3[nH]c(C(C)(C)C)nc3-c3ccc(F)cc3)nc21	+
O=C(CCCc1nnc2n3nc(-c4ccccc4)nc3c3ccccc3n12)NCCc1ccc(Cl)cc1	i
CC1=CC(=O)CC(C)(C)C1CCC(C)O[C@@H]1O[C@H](CO[C@@H]2OC[C@@H](O)[C@H](O)[C@H]2O)[C@@H](O)[C@H](O)[C@H]1O (stereo partly drawn)	+
CC1(C(=O)NC2CCCCCC2)Cn2nc(-c3ccco3)cc2C(=O)N1CCc1ccc(Cl)cc1 (stereo not drawn)	i

Assay outcomes: PubChem BioAssay, National Center for Advancing Translational Sciences (NCATS)
